Hit rate of the full screen: of about 5,500 compounds, about 2,000 (36%) were called active. Not shown: some 18% with an inconclusive outcome. Cut-off read from the data, not from the text of the source: active = normalized growth mostly below about 0.91 (no sharp cut-off); inconclusive = no clear call, values can overlap the other calls; inactive = mostly above about 0.92. This is one part of the list.
Assay: chemical genetic growth profiling, strain panel (AID 1159580);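 note: tested at 20 µM; growth read once vehicle control cultures reached saturation at 30 °C; 1 = growth at the plate median or of vehicle wells; lower values mean less growth of the strain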
Conditions: growth OD

Measured: normalized growth

CC(C)(Oc1ccc(Cl)cc1)C(=O)O
inactive: S. cerevisiae deletion strains, locus YJR075W, strain HOC1, stronger effect = lower value 0.992 | S. cerevisiae deletion strains, locus YKL009W, strain mrt4, stronger effect = lower value 0.983 | S. cerevisiae deletion strains, locus YKL068W, stronger effect = lower value 0.967 | S. cerevisiae deletion strains, locus YKL085W, strain MDH1 (second series), stronger effect = lower value 0.981 | S. cerevisiae deletion strains, locus YKL085W, strain MDH1, stronger effect = lower value 0.981 | S. cerevisiae deletion strains, locus YKL160W, strain elf1, stronger effect = lower value 1.02 | S. cerevisiae deletion strains, locus YKL190W, strain CNB1, stronger effect = lower value 0.996 | S. cerevisiae deletion strains, locus YKR001C, strain vps1, stronger effect = lower value 0.973 | S. cerevisiae deletion strains, locus YKR026C, strain gcn3, stronger effect = lower value 1 | S. cerevisiae deletion strains, locus YKR091W, strain srl3, stronger effect = lower value 0.999 | S. cerevisiae deletion strains, locus YLL001W, strain dnm1, stronger effect = lower value 1 | S. cerevisiae deletion strains, locus YLL026W, stronger effect = lower value 1.01 | S. cerevisiae deletion strains, locus YLL041C, strain sdh2, stronger effect = lower value 0.996 | S. cerevisiae deletion strains, locus YLR027C, strain aat2, stronger effect = lower value 1.01 | S. cerevisiae deletion strains, locus YLR039C, strain RIC1, stronger effect = lower value 0.967 | S. cerevisiae deletion strains, locus YLR058C, strain SHM2, stronger effect = lower value 0.994 | S. cerevisiae deletion strains, locus YLR102C, strain apc9, stronger effect = lower value 0.987 | S. cerevisiae deletion strains, locus YLR221C, strain rsa3, stronger effect = lower value 0.981 | S. cerevisiae deletion strains, locus YLR258W, strain gsy2, stronger effect = lower value 1.03 | S. cerevisiae deletion strains, locus YLR262C, strain YPT6 (second series), stronger effect = lower value 1 | S. cerevisiae deletion strains, locus YLR262C, strain YPT6, stronger effect = lower value 0.948 | S. cerevisiae deletion strains, locus YLR268W, strain sec22, stronger effect = lower value 0.927 | S. cerevisiae deletion strains, locus YLR320W, strain mms22, stronger effect = lower value 0.98 | S. cerevisiae deletion strains, locus YLR330W, strain CHS5, stronger effect = lower value 0.985 | S. cerevisiae deletion strains, locus YLR342W, strain FKS1 (second series), stronger effect = lower value 1.06 | S. cerevisiae deletion strains, locus YLR342W, strain FKS1, stronger effect = lower value 1.03 | S. cerevisiae deletion strains, locus YLR357W, strain rsc2, stronger effect = lower value 1.03 | S. cerevisiae deletion strains, locus YLR370C, strain arc18, stronger effect = lower value 1.02 | S. cerevisiae deletion strains, locus YLR371W, strain rom2, stronger effect = lower value 0.98 | S. cerevisiae deletion strains, locus YLR384C, strain iki3, stronger effect = lower value 0.991 | S. cerevisiae deletion strains, locus YLR418C, strain cdc73, stronger effect = lower value 1 | S. cerevisiae deletion strains, locus YML016C, strain PPZ1, stronger effect = lower value 0.995 | S. cerevisiae deletion strains, locus YML032C, strain rad52, stronger effect = lower value 0.958 | S. cerevisiae deletion strains, locus YML120C, strain ndi1, stronger effect = lower value 0.983 | S. cerevisiae deletion strains, locus YML124C, strain tub3, stronger effect = lower value 0.99 | S. cerevisiae deletion strains, locus YMR058W, strain fet3, stronger effect = lower value 1.01 | S. cerevisiae deletion strains, locus YMR078C, strain ctf18, stronger effect = lower value 0.978 | S. cerevisiae deletion strains, locus YMR125W, strain sto1, stronger effect = lower value 1.05 | S. cerevisiae deletion strains, locus YMR129W, stronger effect = lower value 1.02 | S. cerevisiae deletion strains, locus YMR205C, strain PFK2, stronger effect = lower value 0.991 | S. cerevisiae deletion strains, locus YMR223W, strain ubp8, stronger effect = lower value 1.03 | S. cerevisiae deletion strains, locus YMR231W, strain pep5, stronger effect = lower value 0.999 | S. cerevisiae deletion strains, locus YMR263W, strain SAP30, stronger effect = lower value 0.985 | S. cerevisiae deletion strains, locus YMR307W, strain GAS1, stronger effect = lower value 1.09 | S. cerevisiae deletion strains, locus YNL067W, strain RPL9B, stronger effect = lower value 0.977 | S. cerevisiae deletion strains, locus YNL071W, strain lat1, stronger effect = lower value 1.02 | S. cerevisiae deletion strains, locus YNL128W, strain TEP1, stronger effect = lower value 0.996 | S. cerevisiae deletion strains, locus YNL153C, strain GIM3, stronger effect = lower value 0.979 | S. cerevisiae deletion strains, locus YNL209W, strain ssb2, stronger effect = lower value 1.02 | S. cerevisiae deletion strains, locus YNL233W, strain BNI4, stronger effect = lower value 0.994 | S. cerevisiae deletion strains, locus YNL248C, strain rpa49, stronger effect = lower value 1.05 | S. cerevisiae deletion strains, locus YNL250W, strain rad50, stronger effect = lower value 0.985 | S. cerevisiae deletion strains, locus YNL271C, strain bni1, stronger effect = lower value 0.983 | S. cerevisiae deletion strains, locus YNL298W, strain CLA4, stronger effect = lower value 0.963 | S. cerevisiae deletion strains, locus YNL307C, strain MCK1, stronger effect = lower value 0.976 | S. cerevisiae deletion strains, locus YNL322C, strain KRE1 (second series), stronger effect = lower value 0.996 | S. cerevisiae deletion strains, locus YNL322C, strain KRE1, stronger effect = lower value 0.995 | S. cerevisiae deletion strains, locus YNR049C, strain mso1, stronger effect = lower value 1.01 | S. cerevisiae deletion strains, locus YNR052C, strain pop2, stronger effect = lower value 0.98 | S. cerevisiae deletion strains, locus YOL006C, strain TOP1, stronger effect = lower value 0.941 | S. cerevisiae deletion strains, locus YOL012C, strain htz1 0.835 | S. cerevisiae deletion strains, locus YOL147C, strain pex11, stronger effect = lower value 0.987 | S. cerevisiae deletion strains, locus YOR001W, strain rrp6, stronger effect = lower value 0.962 | S. cerevisiae deletion strains, locus YOR061W, strain CKA2, stronger effect = lower value 0.995 | S. cerevisiae deletion strains, locus YOR069W, strain VPS5, stronger effect = lower value 0.991 | S. cerevisiae deletion strains, locus YOR070C, strain gyp1, stronger effect = lower value 1.01 | S. cerevisiae deletion strains, locus YOR080W, strain dia2, stronger effect = lower value 1.01 | S. cerevisiae deletion strains, locus YOR083W, strain WHI5, stronger effect = lower value 0.985 | S. cerevisiae deletion strains, locus YOR106W, strain vam3, stronger effect = lower value 1.04 | S. cerevisiae deletion strains, locus YOR136W, strain idh2, stronger effect = lower value 0.989 | S. cerevisiae deletion strains, locus YOR144C, strain elg1, stronger effect = lower value 0.982 | S. cerevisiae deletion strains, locus YOR184W, strain ser1, stronger effect = lower value 0.964 | S. cerevisiae deletion strains, locus YOR265W, strain rbl2, stronger effect = lower value 1.01 | S. cerevisiae deletion strains, locus YOR270C, strain vph1, stronger effect = lower value 1.09 | S. cerevisiae deletion strains, locus YOR290C, strain snf2, stronger effect = lower value 1.03 | S. cerevisiae deletion strains, locus YOR316C, strain cot1, stronger effect = lower value 0.962 | S. cerevisiae deletion strains, locus YPL051W, strain arl3, stronger effect = lower value 1.04 | S. cerevisiae deletion strains, locus YPL055C, strain LGE1, stronger effect = lower value 0.996 | S. cerevisiae deletion strains, locus YPL078C, strain atp4, stronger effect = lower value 1.05 | S. cerevisiae deletion strains, locus YPL106C, strain sse1, stronger effect = lower value 1.06 | S. cerevisiae deletion strains, locus YPL240C, strain hsp82, stronger effect = lower value 1 | S. cerevisiae deletion strains, locus YPL241C, strain CIN2, stronger effect = lower value 0.994 | S. cerevisiae deletion strains, locus YPR119W, strain clb2, stronger effect = lower value 0.971 | S. cerevisiae deletion strains, locus YPR141C, strain kar3, stronger effect = lower value 0.982 | S. cerevisiae deletion strains, locus YPR163C, strain tif3, stronger effect = lower value 0.975 | S. cerevisiae deletion strains, locus YPR167C, strain met16, stronger effect = lower value 0.966 | S. cerevisiae deletion strains, strain wtn01, stronger effect = lower value 0.955 | S. cerevisiae strains, strain wild type, stronger effect = lower value 0.995
